Inconclusive results are not listed. The source made the active and inactive calls. How the source made its calls: active means hit-call score of the fitted dose curve at least 0.9, where 1 is the maximum; inconclusive means response in the unintended direction; inactive means score below 0.9.
Target: rat Peripheral-type Benzodiazepine Receptor (PBR), Tspo (gene 24230) (UniProt P16257)
Test: NVS_MP_rPBR: NovaScreen (NVS) Membrane Protein Assay for rat Peripheral-type Benzodiazepine Receptor (PBR) (AID 2283335)
Protocol: NVS_MP_rPBR is a biochemical, single-readout assay that uses extracted gene-proteins from Rat kidney membranes in a tissue-based cell-free assay. Measurements were taken 1 hour after chemical dosing in a 48-well plate.NVS_MP_rPBR is one of one assay component(s) measured or calculated from the NVS_MP_rPBR assay. It is designed to make measurements of radioligand binding, a form of binding reporter, as detected with scintillation counting signals by Filter-based radiodetection technology.Data from the assay component NVS_MP_rPBR was analyzed into 1 assay endpoint. This assay endpoint, NVS_MP_rPBR, was analyzed in the positive analysis fitting direction relative to DMSO as the negative control and baseline of activity. Using a type of binding reporter, loss-of-signal activity can be used to understand changes in the binding as they relate to the gene Tspo. Furthermore, this assay endpoint can be referred to as a primary readout, because the performed assay has only produced 1 assay endpoint. To generalize the intended target to other relatable targets, this assay endpoint is annotated to the transporter intended target family, where the subfamily is cholesterol transporter.
Binding assays used specific radioligands (tritiated, iodinated) with non-radioactive competitive displacement ligands in agonist or antagonist protocols (as indicated) and various reference compounds and inhibitors to titrate specific binding to receptors and transporters. Most enzyme assays (CYPs, kinases, phosphatases, proteases, HDACs) used recombinant protein and specific substrates (fluorescence mostly, some colorimetric and radioactive) and inhibitors, followed by a biochemical separation of substrate and product. All assays for the biochemical HTS were initially run in duplicate at a single concentration (10 uM for CYP450 assays and 25 uM for all others). […] Each assay was run with positive and negative controls, and concurrent controls on every plate. The follow-up (secondary) screen tested active chemical-pairs in concentration series, as well as a few additional assays not tested in the primary screen, some selected negative inactives, and several cases re-run in the concentration series for confirmatory purposes.

rat Peripheral-type Benzodiazepine Receptor (PBR), Tspo (gene 24230), sequence (P16257 whole entry, looked up): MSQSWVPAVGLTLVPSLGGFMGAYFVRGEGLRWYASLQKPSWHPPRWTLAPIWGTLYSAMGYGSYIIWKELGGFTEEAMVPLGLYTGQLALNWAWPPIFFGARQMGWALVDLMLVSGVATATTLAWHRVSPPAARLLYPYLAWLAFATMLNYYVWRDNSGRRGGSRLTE

| Compound | AC50 | outcome |
| --- | --- | --- |
| CCOP(=S)(OCC)Oc1nc(Cl)n(C(C)C)n1 | 12.9 µM (active) |  |
| CC1(C)C(C=C(Cl)Cl)C1C(=O)OC(C#N)c1cccc(Oc2ccccc2)c1 (stereo not given) | 5.01 µM (active) |  |
| CC(C)Oc1cccc(NC(=O)c2ccccc2C(F)(F)F)c1 | 0.28 µM (active) |  |
| CCNP(=S)(OC)O/C(C)=C/C(=O)OC(C)C (stereo not given) | 11.8 µM (active) |  |
| COP(=S)(OC)Oc1ccc([N+](=O)[O-])c(C)c1 |  | inactive |
| CC(C)=CC1C(C(=O)OCc2coc(Cc3ccccc3)c2)C1(C)C (stereo not given) |  | inactive |
| CNC(=O)Oc1cccc2ccccc12 | 25 µM (active) |  |
| COc1ccc(-c2ccccc2)cc1NNC(=O)OC(C)C | 0.0966 µM (active) |  |
| CCN(CC)c1nc(C)cc(OP(=S)(OC)OC)n1 | 0.467 µM (active) |  |
| CCOP(=O)(OCC)Oc1nc(Cl)c(Cl)cc1Cl | 1.6 µM (active) |  |
| O=C(Nc1ccccc1-c1ccc(Cl)cc1)c1cccnc1Cl |  | inactive |
| CCN(CC)C(=O)C(C)Oc1cccc2ccccc12 (stereo not given) | 0.125 µM (active) |  |
| Cc1nc(N(C)C)nc(OC(=O)N(C)C)c1C | 19 µM (active) |  |
| CCCCC(C#N)(Cn1cncn1)c1ccc(Cl)cc1 (stereo not given) | 12.5 µM (active) |  |
| CCOC(=O)C(C)OC(=O)c1cc(Oc2ccc(C(F)(F)F)cc2Cl)ccc1[N+](=O)[O-] (stereo not given) | 6.45 µM (active) |  |
| CC1(C)C(C(=O)OC(C#N)c2cccc(Oc3ccccc3)c2)C1(C)C (stereo not given) |  | inactive |
| COC(=O)N(C(=O)N1CO[C@@]2(C(=O)OC)Cc3cc(Cl)ccc3C2=N1)c1ccc(OC(F)(F)F)cc1 |  | inactive |
| Cc1c(COC(=O)[C@@H]2[C@H](/C=C(\Cl)C(F)(F)F)C2(C)C)cccc1-c1ccccc1 |  | inactive |
| CC(C)NC(=O)N1CC(=O)N(c2cc(Cl)cc(Cl)c2)C1=O | 13.3 µM (active) |  |
| COCC(=O)N(c1c(C)cccc1C)C(C)C(=O)OC (stereo not given) | 25 µM (active) |  |
| COCC(C)N(C(=O)CCl)c1c(C)csc1C (stereo not given) | 2.95 µM (active) |  |
| COP(=S)(OC)SCn1nnc2ccccc2c1=O | 13.6 µM (active) |  |
| COC(=O)c1c(C(F)F)nc(C(F)(F)F)c(C2=NCCS2)c1CC(C)C | 0.484 µM (active) |  |
| Clc1nc(Cl)nc(Nc2ccccc2Cl)n1 | 1.3 µM (active) |  |
| OC(c1ccc(Cl)cc1)(c1ccc(Cl)cc1)C(Cl)(Cl)Cl |  | inactive |
| N#Cc1c[nH]cc1-c1cccc2c1OC(F)(F)O2 |  | inactive |
| CC(C)(C)C(=O)C(Oc1ccc(Cl)cc1)n1cncn1 (stereo not given) | 2.37 µM (active) |  |
| CCCCOCN(C(=O)CCl)c1c(CC)cccc1CC | 1.65 µM (active) |  |
| O=C1C2CC=CCC2C(=O)N1SC(Cl)(Cl)Cl (stereo not given) |  | inactive |
| N#Cc1c(Cl)cccc1Cl |  | inactive |
